# Bioassay records deposited in PubChem by National Center for Advancing Translational Sciences (NCATS).
# This is a sample that favours compounds with a hit; in the whole collection about 11% have one here.
# AMA1-RON2 inh = qHTS for Inhibitors of AMA1-RON; Towards Development of Antimalarial Drug Lead: Primary Screen; Plasmodium falciparum AMA1 (3D7) - RON2 peptide interaction; AlphaScreen AMA1-biotinylated RON2 peptide binding; Potency, µM (highest dose often 58.2 µM), for the others: top-dose activity change, negative = inhibition, most hits filed as inhibitors; 360,000 compounds, 0.2% hits; AID 720542, 2013;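 further: 0% = vehicle wells and -100% = peptide control; nearly all actives have a fitted effect of over 45% in size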
#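 AMA1 (3D7) with his tag at 25 nM final met compounds first, then biotinylated RON2 peptide at 25 nM; detection used donor plus acceptor beads, 10 µg/mL apiece, read by AlphaScreen after 30 min at room temperature.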
# Sm TGR block = qHTS Assay for the Inhibitors of Schistosoma Mansoni Peroxiredoxins; purified TGR, DTNB reduction, TNB absorbance 405 nm; Potency, µM (titrated, usually from 114 µM), inactives show top-dose activity change, negative = inhibition, hits mostly inhibitors; 360,000 compounds, 3% hits; Schistosoma mansoni thioredoxin glutathione reductase (TGR), Q962Y6; further: on the % scale 0 is the no-effect control and ±100 the full control effect; nearly all actives have a fitted effect of over 60% in size
#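 First, TGR (20 nM dispensed) and NADPH were mixed with compound. Second, a 15 min room-temperature incubation followed. Third, further NADPH and then DTNB were added to start the reaction. Finally, TNB absorbance was monitored kinetically.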
# Pf growth 96h = Primary qHTS for delayed death inhibitors of the malarial parasite plastid, 96 hour incubation. Potency, µM (doses to about 28.7 µM), without a hit: top-dose activity change, negative = inhibition, actives largely listed as inhibitors. P. falciparum luciferase reporter growth, 96 h. 320,000 compounds, 6.9% hits; further: on the % scale 0 is the no-effect control and ±100 the full control effect
#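 Cell-based qHTS: luciferase-tagged P. falciparum in erythrocytes (2% hematocrit, 0.05% parasitemia final) incubated with compounds for 96 hours, 37 C, 5% CO2; luciferase detection reagent then added and luminescence measured.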
# Pf growth 48h = Primary qHTS for delayed death inhibitors of the malarial parasite plastid, 48 hour incubation; Potency, µM (doses to about 28.7 µM), for inactives: top-dose activity change, negative = inhibition, most hits filed as inhibitors; AID 504832, 2011; P. falciparum luciferase growth in erythrocytes, 48 h; 310,000 compounds, 5.9% hits; further: on the % scale 0 is the no-effect control and ±100 the full control effect
#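 Cell-based growth assay: transgenic P. falciparum expressing firefly luciferase, cultured in red cells within RPMI 1640 containing 0.5% w/v Albumax, 24 mM bicarbonate and gentamycin. A drop in luciferase activity indicates inhibition.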
# NS1 inh = qHTS Assay for Inhibitors of Influenza NS1 Protein Function; Potency, µM (series often up to 46.1 µM), for the others: top-dose activity, positive = more growth; 270,000 compounds, 0.4% hits; calls by dose curve; further: actives are rising curves; nearly all actives have a fitted effect of over 50% in size
#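 Compounds were scored for reversing the slow growth caused by influenza A NS1 in S. cerevisiae, measured by optical density at 600 nm. Assay medium contained 2% galactose at pH 6.0; NS1-free yeast of the same strain were the positive control.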
# Numbers without * were called inactive; i = inactive; ? = inconclusive; nt = no result shown; [ ] = dose if it differs, or a comment. Unless noted, the call rests on the fitted dose curve; in most records, active means well fitted curve in the direction sought with a large enough effect; inconclusive means small, poorly fitted or top-dose-only effect, or another doubt; inactive means no such curve, though single readings can be large; an effect the other way counts as inactive or inconclusive. Potency means the concentration at half of the fitted maximal effect.
SMILES,AMA1-RON2 inh,Sm TGR block,Pf growth 96h,Pf growth 48h,NS1 inh
CCN(CC)c1ccc(NC(=O)c2ccco2)cc1,-9%,-14%,-17%,-11%,-14%
O=C(CSc1cccc[n+]1[O-])c1cc2ccccc2o1,1%,17%[11.4 µM],4.1µM*,nt,-198%
COc1ccccc1C(=O)NC(=O)OCCn1c(C)cnc1[N+](=O)[O-],-6%,2%,9.3µM*,-11%,nt
COc1cc(OC)c2ccc(=O)oc2c1C(CC(=O)N1CCOCC1)c1ccc(N(C)C)cc1 (centres undefined),-4%,-16%,?,?,-20%
CCOC(=O)C(=O)Nc1ccc(F)cc1,-2%,-9%,-17%,nt,?
COc1cccc(CNC(=O)CSc2c3c(nc4ccc(Cl)cc24)CCCC3)c1OC,nt,-1%,nt,nt,nt
COC(=O)Cc1c(C)c2ccc3c(c2oc1=O)CN(Cc1ccccc1OC)CO3,nt,-5%,nt,nt,nt
CC(=O)c1ccccc1NC(=O)c1ccc(OCc2c(C)noc2C)cc1,5%,nt,nt,nt,nt
COc1ccc(C2CC(c3cccs3)=NN2C(=O)c2ccccc2)cc1OC (centres undefined),12%,11%,0.41µM*,nt,-1%
COc1ccc(-c2noc(N3CCCC(C(=O)Nc4ccc(F)cc4F)C3)n2)cc1 (centres undefined),-4%,1%,9.3µM*,21%,-25%
COc1ccccc1CNC(=O)C1CCN(S(=O)(=O)c2cccc([N+](=O)[O-])c2)CC1,16%,1%,9%,-4%,-12%
CCN(CC)S(=O)(=O)c1ccc(N2CCOCC2)c(NC(=O)C2CCCO2)c1 (centres undefined),0%,-2%,8.3µM*,?,-2%
Cc1ccc(-n2c(Cc3cccn3C)nnc2SCC(=O)Nc2ccc3c(c2)OCO3)cc1,-20%,-20%,?,15µM*,14%
CCc1ccc2c(c1)C(c1cccs1)=NNC(c1cccnc1)=N2,-11%,-30%,?,?,9%
O=C(C1CCN(S(=O)(=O)c2cccs2)CC1)N1CCN(c2ccccc2O)CC1,3%,-7%,7.4µM*,?,nt
O=C(Nc1ccc2c(c1)OCO2)c1ccc(Br)s1,-1%,-8%,8.3µM*,189%,-9%[9.22 µM]
CC1CCCCN1C(=S)NC(=O)c1cc(Br)ccc1Cl (centres undefined),63%,1%,13µM*,?,nt
CCCS(=O)(=O)n1nc(-c2ccc(Br)cc2)cc1N,-6%,-8%,-17%,19%,18%
COC(=O)C1(Cc2ccccc2)NC(c2ccccc2C)C2C(=O)N(c3ccc4c(c3)OCO4)C(=O)C21 (centres undefined),0%,-17%,23%,12µM*,21%
CN1Cc2sc(NC(=S)NC(=O)c3ccccc3)c(C#N)c2CC1(C)C,-21%,32µM*,-51%,-21%,2%
CCN(Cc1cc2ccccc2[nH]c1=O)C(=O)C(C)C,26%,5%,0.93µM*,-2%,3%
COc1ccc(Br)cc1/C=C/c1ccc2cccc(O)c2n1,72%,5%,?,2.1µM*,4%
CC1CCCCC1NC(=O)CCCn1c(=S)[nH]c2ccccc2c1=O (centres undefined),34%,1%,15µM*,?,nt
COc1cc2c(cc1NC(=O)C(C)Sc1nc3ccccc3n1C)oc1ccccc12 (centres undefined),-9%,7%,7.4µM*,12µM*,3%
COc1cccc(NC(=O)c2ccc(CNS(=O)(=O)c3ccc4c(c3)C(C)(C)C(=O)N4C)cc2)c1,nt,1%,nt,nt,nt
SMILES,AMA1-RON2 inh,Sm TGR block,Pf growth 96h,Pf growth 48h,NS1 inh
COc1ccc(-c2nc3c(C#N)c[nH]n3c2NC2CCCC2)c(OC)c1,nt,0%,nt,nt,nt
O=C(O)c1ccc(/C=N/NC(=O)c2ccc(CN3c4cccc5cccc(c45)S3(=O)=O)cc2)cc1,68%,-10%,?,-13%,15%
CCc1ccc(-n2c(C)nnc2SCc2nc(-c3ccc(OC)cc3)no2)cc1,nt,3%,nt,nt,nt
COc1cc2ccccc2cc1C(=O)N1CC(C)CC(C)C1 (centres undefined),0%,5%,0.29µM*,0.33µM*,-15%
CC(C)[C@H](NC(=O)c1c(F)cccc1F)C(=O)OCC(=O)NC(=O)NC1CCCC1,-13%,-2%,-7%,16%,-9%
CC(=O)N1CCCc2cc(S(=O)(=O)CCC(=O)Nc3cccc(C)c3C)ccc21,6%,-11%,?,-3%,4%
CCCC(=O)OC(C(=O)Nc1cc(C(F)(F)F)ccc1Cl)c1ccccc1 (centres undefined),12%,3%,13µM*,13µM*,1%
Cc1ccccc1C(=O)NC(=S)NCCc1ccccc1,34%,7.1µM*,-26%,18%,-23%
Cc1ccc(-c2csc(N3CCN(c4cc5c(cc4Cl)nc(C(C)N)n5CCCO)CC3)n2)cc1 (centres undefined),81%,-14%,?,-4%,24%
Nc1c(S(=O)(=O)c2cccs2)c2nc3ccccc3nc2n1Cc1ccc2c(c1)OCO2,1%,12%,nt,15µM*,?
Cc1cnc(NC(=O)c2ccc(F)c(S(=O)(=O)N3CCOCC3)c2)s1,52%,-3%,-43%,?,nt
COc1ccc(N2CCN(c3nc4c(c(=O)[nH]c(=O)n4C)n3Cc3cccc(C)c3)CC2)cc1,0%,0%,48%,10µM*,-34%
Cc1ccc(S(=O)(=O)N2CCN(C(=O)CCC(=O)Nc3ccc(F)cc3F)CC2)cc1,-2%,nt,nt,nt,nt
COc1cccc(C2c3[nH]c4ccccc4c3CCN2CCCn2cccn2)c1 (centres undefined),?,-3%,?,?,2%
CCOC(=O)C1CCCN(C(=O)c2cc(S(=O)(=O)N3CCCCC3)ccc2Cl)C1 (centres undefined),2%,1%,10µM*,?,nt
Clc1ncnc2[nH]ccc12,28%,nt,nt,nt,nt
CCC(C)N1C(=O)N(c2cccc(Cl)c2)C(C)(O)CC1(C)C (centres undefined),2%,-6%,-14%,-17%,-3%
CCCNC(=O)C(Cc1ccccc1)NC(=O)c1cccc([N+](=O)[O-])c1 (centres undefined),-1%,-4%,?,8.3µM*,nt
O=C1CC2(CCN(C(=O)c3cccc(F)c3)CC2)Oc2ccccc21,1%,-3%,-13%,-8%,nt
O=C(CN1C(=O)NC2(CCCCC2)C1=O)N1CCN(S(=O)(=O)c2ccc(F)cc2)CC1,-4%,-2%,?,-18%,nt
CCN(CC)C(=O)CSc1nc2cc(OC)c(OC)cc2c(=O)n1Cc1ccc(Cl)cc1,-7%,-3%,?,12µM*,5%
